Source: PubChem BioAssay (NCATS)
Results filed as inconclusive are left out. Activity calls are given as the source filed them. Calls come from the whole dose curve; as a rule, active = well fitted cell-killing curve with a large enough effect; inconclusive = small, poorly fitted or top-dose-only effect; inactive = no such curve, though single readings can be large or run the other way.

Experiment: qHTS of pediatric cancer cell lines to identify multiple opportunities for drug repurposing: Primary screen for SJ-GBM2 cells (AID 1347091)
Details: SJ-GBM2 viability, CellTiter-Glo luminescence, 48 h; series mostly up to 46 µM; activity change, negative = cytotoxic: at the top concentration
Excerpt: Drug repurposing or repositioning has been offered as a strategy for drug development in oncology programs. This approach has special potential for childhood cancers and other rare or orphan diseases, where the expected return on new drug development has been a disincentive to pharmaceuticals.
In this project we exploit the poly-pharmacology of drugs to discover new indications via phenotypic screening of a panel of 19 well-characterized cell lines derived from solid tumors seen in children and adolescents. The goal is to identify approved drugs with previously unrecognized anticancer properties that has the potential to reveal new mechanisms and biological processes involved in carcinogenesis or drug resistance. We employed a titration-based paradigm (quantitative high-throughput screening or qHTS), where all compounds were tested at multiple concentrations for their effect on cell viability. Concentration-response curves (CRCs) were derived directly from the primary screen, and both potency and efficacy values were used to identify compounds with robust bioactivity profiles. We screened the NIH Chemical Genomics Center (NCGC) Pharmaceutical Collection (NPC) and Mechanism Interrogation Plate (MIPE) small molecule collections of approved and investigational compounds against these cell lines; and measured metabolically active cells after 48 hours of compound treatment as a proxy for cell viability.
Assay Submitter: Nathalia J. Martinez, National Center for Advancing Translational Sciences, National Institutes of Health, Rockville, MD, USA; email: natalia.martinez@nih.gov
[1] Shen, M et al. Quantitative high-throughput phenotypic screening of pediatric cancer cell lines identifies multiple opportunities for drug repurposing. Oncotarget 2017 Dec 19;9(4):4758-4772. PMID 29435139.
The cells were obtained from University of North Carolina (UNC), Pediatric Preclinical Testing Program (PPT), and Coriell Institute (CI).
qHTS cell viability assay:
Cells were assayed in growth media at a density of 500-1,000 cells/well. Five microliters of cells were dispensed into 1,536-well, white, solid-bottom, TC-treated plates (Greiner Bio One) using a multidrop dispenser and incubated at 37 degrees C, 5% CO2, under a humidified atmosphere for 5 hours. Twenty-three nanoliters of compounds and controls (neutral control DMSO or positive control bortezomib at final concentration of 2.3 µM) were subsequently transferred by Kalypsys pintool. For primary screens, the MIPE collection was tested at 11-point dilutions (final concentrations range from 0.78 nM to 46 µM) and the NPC collection at 8-point dilutions (final concentrations range from 0.59 nM to 46 µM). Compounds tested in follow-up screens were assayed at 11-point dilutions. Cells were incubated for 48 hours, followed by addition of 3 uL of CellTiter-Glo (Promega). After a 15 min incubation at room temperature, samples were analyzed for luminescence intensity using a ViewLux High-throughput CCD imager equipped with clear filters.
Potency is the fitted concentration of half-maximal effect.

Structure (SMILES) | Potency | activity change, negative = cytotoxic
CCC1=C[C@@H]2CN(C1)Cc1c([nH]c3ccccc13)[C@@](C(=O)OC)(c1cc3c(cc1OC)N(C)[C@@H]1[C@@](O)(C(=O)OC)[C@H](OC(C)=O)[C@]4(CC)C=CCN5CC[C@]31[C@@H]54)C2 | 33.2 nM (active) | 
COc1cccc(Nc2c(C(N)=O)cnc3c(C)cc(S(=O)(=O)c4cccc(C(=O)N(C)C)c4)cc23)c1 |  | -4.63% [at 16.1 µM] (inactive)
COc1cc2c(cc1-c1c(C)noc1C)ncc1[nH]c(=O)n([C@H](C)c3ccccn3)c12 | 16600 nM (active) | 
COC(=O)Nc1ccc(-c2nc(N3CCOCC3)c3cnn(C4CCN(Cc5cccnc5)CC4)c3n2)cc1 | 743 nM (active) | 
CC(C)(C)c1cnc(CSc2cnc(NC(=O)C3CCNCC3)s2)o1 | 187 nM (active) | 
CC(C)c1noc(N2CCC(COc3ccc(-c4ccc(S(C)(=O)=O)cc4)nc3)CC2)n1 |  | -14.1% (inactive)
COc1cc(C)c(Sc2cnc(NC(=O)c3ccc(CNC(C)C(C)C)cc3)s2)cc1C(=O)N1CCN(C(C)=O)CC1 (stereo not given) | 18700 nM (active) | 
Cc1nc(Nc2n[nH]c3c2CN(C(=O)N[C@H](CN(C)C)c2ccccc2)C3(C)C)c2sccc2n1 | 1050 nM (active) | 
Nc1ccccc1NC(=O)c1ccc(CNC(=O)OCc2cccnc2)cc1 | 4180 nM (active) | 
C[C@@H]1COC(Nc2ccc3ncnc(Nc4ccc(OCc5nccs5)c(Cl)c4)c3c2)=N1 | 23500 nM (active) | 
N#Cc1c(O)c2c(-c3ccc(-c4ccccc4O)cc3)csc2[nH]c1=O |  | 0.171% (inactive)
COCCOc1ccc2c(c1)ncn2-c1ccc2cccc(N3CCC(N)CC3)c2n1 | 11800 nM (active) | 
CC1(C)CCC(c2ccc(Cl)cc2)=C(CN2CCN(c3ccc(C(=O)NS(=O)(=O)c4ccc(N[C@H](CCN5CCOCC5)CSc5ccccc5)c(S(=O)(=O)C(F)(F)F)c4)cc3)CC2)C1 | 23.5 nM (active) | 
O=C(NC1CCNCC1)c1[nH]ncc1NC(=O)c1c(Cl)cccc1Cl | 833 nM (active) | 
CC(C)C[C@H](NC(=O)CNC(=O)c1cc(Cl)ccc1Cl)B(O)O | 187 nM (active) | 
COc1ccc(C(=O)CC2(O)C(=O)Nc3c(Cl)ccc(Cl)c32)cc1 (stereo not given) | 1180 nM (active) | 
Cc1coc2c1C(=O)C(=O)c1c-2ccc2c1CCCC2(C)C | 5900 nM (active) | 
Clc1ccc2ncc(-c3cccc(NC4CNC4)n3)n2c1 | 11800 nM (active) | 
NC1(Cc2ccc(Cl)cc2)CCN(c2ncnc3[nH]ccc23)CC1 | 5260 nM (active) | 
CC(C)(C)c1cc(C(C)(C)C)c(NC(=O)c2c[nH]c3ccccc3c2=O)cc1O |  | 11.9% (inactive)

Structure (SMILES) | Potency | activity change, negative = cytotoxic
O=C1CCC[C@@H]2[C@H]3CCC[N+]4([O-])CCC[C@@H](CN12)[C@@H]34 (stereo not given in full) |  | 15.6% (inactive)
CN1c2cc(O)c(N=NC(N)=O)cc2CC1S(=O)(=O)O (stereo not given) |  | 10% (inactive)
Nc1nccc(Oc2ccc(NC(=O)c3c[nH]cc(-c4ccc(F)cc4)c3=O)cc2F)c1Cl | 132 nM (active) | 
CS(=O)(=O)c1ccc(-c2cnc(N)c(C(=O)Nc3ccccc3)n2)cc1 | 5900 nM (active) | 
Cn1c2ccccc2c2c3c(c4c5ccccc5n(CCC#N)c4c21)CNC3=O | 590 nM (active) | 
COc1ccc(F)c(F)c1C(=O)c1cnc(NC2CCN(S(C)(=O)=O)CC2)nc1N | 743 nM (active) | 
Nc1ccn([C@@H]2O[C@H](CO)[C@H](O)C2(F)F)c(=O)n1 | 235 nM (active) | 
COc1ccc2c(c1)CC[C@@H](CN(C)CC(=O)O)[C@H]2c1ccccc1 | 1180 nM (active) | 
N#CCNC(=O)c1ccc(-c2ccnc(Nc3ccc(N4CCOCC4)cc3)n2)cc1 | 13200 nM (active) | 
Cc1c(C)n(Cc2ccc(-c3ccccc3C(=O)O)cc2)c2ccc(C(=O)N[C@@H](C)c3ccc([N+](=O)[O-])cc3)cc12 | 23500 nM (active) | 
CNC(=O)c1nn(C)c2c1C(C)(C)Cc1cnc(Nc3ccc(N4CCN(C)CC4)cc3)nc1-2 | 1870 nM (active) | 
O=C(NCCS(=O)(=O)c1ccc(C(F)(F)F)cn1)c1ccc(Cl)cc1 |  | 3.55% (inactive)
Cc1cc(Nc2ncnc3ccc(-c4ccc(CNCCS(C)(=O)=O)o4)cc23)ccc1Oc1ccn2ncnc2c1 | 5260 nM (active) | 
COc1ccc(-n2nc(C(N)=O)c3c2C(=O)N(c2ccc(N4CCCCC4=O)cc2)CC3)cc1 |  | 15.7% (inactive)
Nc1cccc(-c2cc3c(Oc4cccc(O)c4)ncnc3[nH]2)c1 | 20900 nM (active) | 
O=C(C=Cc1cccnc1)NCCCCC1CCN(C(=O)c2ccccc2)CC1 | 16.6 nM (active) | 
C=CCn1c(=O)c2cnc(Nc3ccc(N4CCN(C)CC4)cc3)nc2n1-c1cccc(C(C)(C)O)n1 | 166 nM (active) | 
Cn1cncc1[C@@](N)(c1ccc(Cl)cc1)c1ccc2c(c1)c(-c1cccc(Cl)c1)cc(=O)n2C | 20900 nM (active) | 
Cc1[nH]c2ccccc2c1CCNCc1ccc(C=CC(=O)NO)cc1 | 148 nM (active) | 
C=CC(=O)Nc1cc2c(Nc3ccc(F)c(Cl)c3)ncnc2cc1OCCCN1CCOCC1 | 16800 nM (active) | 
